Out of some 310,000 compounds screened, about 2,200 (0.71%) showed an effect of 50% or more. The effect is printed as a negative number. The sample holds strong results, similar compounds and a random draw of the others, so the mix is not that of the screen.
What follows are molecules tested against human ether-à-go-go-related gene (hERG) potassium channel (human, UniProt Q12809) (assay: primary screen, population patch clamp on CHO cells stably expressing hERG; higher = less effect of the substance).
Sequence of human ether-à-go-go-related gene (hERG) potassium channel (Q12809 whole entry, looked up): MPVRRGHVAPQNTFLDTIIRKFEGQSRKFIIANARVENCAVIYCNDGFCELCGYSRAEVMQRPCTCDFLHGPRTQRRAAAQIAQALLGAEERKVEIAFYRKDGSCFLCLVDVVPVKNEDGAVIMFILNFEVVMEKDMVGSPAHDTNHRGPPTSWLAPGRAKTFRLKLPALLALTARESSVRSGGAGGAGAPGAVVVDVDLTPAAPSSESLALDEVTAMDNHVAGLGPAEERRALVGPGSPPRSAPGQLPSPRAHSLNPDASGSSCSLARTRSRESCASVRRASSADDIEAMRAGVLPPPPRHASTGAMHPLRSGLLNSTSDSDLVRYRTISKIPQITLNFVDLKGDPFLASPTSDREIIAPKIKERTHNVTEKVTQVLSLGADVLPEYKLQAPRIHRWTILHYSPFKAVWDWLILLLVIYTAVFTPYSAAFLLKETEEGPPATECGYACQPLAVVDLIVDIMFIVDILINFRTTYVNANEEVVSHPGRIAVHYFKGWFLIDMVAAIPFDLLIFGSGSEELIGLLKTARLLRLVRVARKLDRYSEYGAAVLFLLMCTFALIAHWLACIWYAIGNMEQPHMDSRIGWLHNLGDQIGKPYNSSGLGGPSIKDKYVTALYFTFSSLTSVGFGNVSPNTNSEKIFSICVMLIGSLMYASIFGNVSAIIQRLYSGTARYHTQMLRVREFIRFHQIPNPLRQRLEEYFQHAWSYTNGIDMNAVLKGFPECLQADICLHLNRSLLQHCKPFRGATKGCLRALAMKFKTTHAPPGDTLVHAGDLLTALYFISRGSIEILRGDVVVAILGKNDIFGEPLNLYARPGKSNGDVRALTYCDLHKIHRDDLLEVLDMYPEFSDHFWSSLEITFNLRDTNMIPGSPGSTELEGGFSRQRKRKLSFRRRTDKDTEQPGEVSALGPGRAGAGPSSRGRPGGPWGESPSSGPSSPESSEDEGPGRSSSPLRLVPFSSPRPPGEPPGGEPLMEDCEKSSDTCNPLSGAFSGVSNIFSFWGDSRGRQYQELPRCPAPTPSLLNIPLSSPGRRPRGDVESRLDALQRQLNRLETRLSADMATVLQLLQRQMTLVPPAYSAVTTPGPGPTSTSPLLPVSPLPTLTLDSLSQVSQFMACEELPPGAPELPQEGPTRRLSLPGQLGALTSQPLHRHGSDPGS

SMILES | hERG current change (%, negative = inhibition) at 1uM [%]
CCC(=O)c1ccc(OCC(O)Cn2nc(C)c(C(C)=O)c2C)cc1 (stereo not drawn) | 4.75
CC(C)CN(C(=O)COC(=O)c1cnc(Cl)c(Cl)c1)c1c(N)n(Cc2ccccc2)c(=O)[nH]c1=O | 8.68
CCOc1ccc2ncc(C(=O)c3ccc(OC)cc3)c(N3CCN(CC)CC3)c2c1 | -66
CCC(=O)N1CCN(c2ccccc2NC(=O)c2ccc(-c3cccc([N+](=O)[O-])c3)o2)CC1 | -3.2
O=c1c2ccccc2c(/C=N/c2nnc(Cc3ccccc3)s2)c(O)n1-c1ccc(Cl)cn1 | 11.3
Cc1ccc2nc3c(c(Nc4ccc5c(c4)OCCO5)c2c1)CCC3.Cl | -5.67
CCCCn1c(N)c(N(CCOC)C(=O)CN2CC=C(c3ccccc3)CC2)c(=O)[nH]c1=O | 10.3
O=C(COc1ccccc1)Nc1ccccc1C(=O)NCc1ccco1 | 6.35
CCOC(=O)C1CCN(CC(=O)c2c(C)[nH]c3cc(C)ccc23)CC1 | -26.8
COc1cccc(NC(C)=[N+](C)CCNS(=O)(=O)c2ccc(Cl)cc2)c1.[I-] | -36.6
O=Cc1cn(CC(=O)Nc2ccccc2)c2ccccc12 | 6.4
CCCCCC(O)(CCN1CCCCC1)c1ccc(OCC)cc1.Cl (stereo not drawn) | -82
Cc1ccc(NC(=O)N(Cc2nc3ccccc3c(=O)[nH]2)Cc2cccs2)cc1 | 5.74
COc1ccccc1CNC(=O)CN1CCC(n2cnc3cc(F)ccc32)CC1 | -59.1
CCn1cc(CN2CCC(n3nccc3NC(=O)c3ccccc3C)CC2)cn1 | -14.9
CNC(=S)N1CCN(c2cccc(OC)c2)CC1 | 7.07
CCN1CCN(c2c(Cl)cccc2NC(=O)c2ccco2)CC1 | -70.7
CC(C)C(=O)C1=Cc2cc([N+](=O)[O-])ccc2OC1N1CCOCC1 (stereo not drawn) | 9.39
COC(=O)Nc1nc2c(C)cccc2s1 | -4.56
O=C(CSc1nncn1-c1ccccc1)Nc1cc(Cl)cc(Cl)c1 | 5.88
Cc1cccc2cc(CN(Cc3cccs3)Cc3nnnn3Cc3ccccc3)c(=O)[nH]c12 | -3.15
Cn1c(=O)[nH]c(=O)c2c1nc(N1CCN(Cc3ccccc3)CC1)n2CCCc1ccccc1 | -22

SMILES | hERG current change (%, negative = inhibition) at 1uM [%]
c1cnc2ccc(C(c3nnnn3C3CCCCC3)N3CCN4CCCC4C3)cc2c1 (stereo not drawn) | -96.9
O=C(Cc1ccc(Cl)cc1)N1CCN(C(=O)c2ccco2)CC1 | 4.2
CCN(CC(=O)NCc1cccs1)C(=O)/C=C/c1cccc(Br)c1 | -42.3
COc1ccc(CC(=O)NCC2CCCN(Cc3ccc(OC)cc3F)C2)cc1 (stereo not drawn) | 6.22
COc1ccc(N2CCN(C(=O)c3cc(=O)c4cc(C)ccc4o3)CC2)cc1 | -3.09
COc1cc(CNC(=O)CCCC/C=C/C(C)C)ccc1O | 11.8
O=C(Nc1nc(-c2ccccn2)cs1)c1ccc(F)c(S(=O)(=O)N2CCOCC2)c1 | 5.44
CN1CCN(c2ccc(Cl)cc2NC(=O)CC2OC(=O)c3ccccc32)CC1 (stereo not drawn) | -61.2
COc1ccc(CCn2c(NCCCN3CCOCC3)nc3c2c(=O)[nH]c(=O)n3C)cc1 | 7.24
CCN(CC(=O)NCc1ccc(F)cc1)Cc1nc2ccccc2c(=O)[nH]1 | -8.93
CN1/C(=C\C=Nc2ccc3ccccc3c2)C(C)(C)c2ccccc21 | -75.1
COc1ccc(CCNC(=O)Cc2cccs2)cc1 | 16.8
O=C(COc1coc(CN2CCN(c3ccccc3)CC2)cc1=O)Nc1ccccc1 | 10.3
CC(NC(=O)C(=O)NCCN1CCN(C(=O)c2ccccc2Br)CC1)c1ccccc1 (stereo not drawn) | 9.08
COc1ccc(C2=NN(C(=O)CSc3nnc(C)c(=O)n3N)C(c3ccco3)C2)cc1 (stereo not drawn) | -0.0705
O=C(Nc1ccccc1)C1=C[C@H](c2ccccc2)C[C@H](OCCCCO)O1 | 12.7
CCN(CC)CCSc1nnc2c3cc(C)ccc3n(Cc3ccccc3)c2n1 | -81.6
c1ccn2cc(-c3ccc4c(c3)OCCO4)nc2c1 | 4.22
CC(C)C(c1nnnn1Cc1ccccc1)N(CCCO)Cc1cc2cc3c(cc2[nH]c1=O)OCO3 (stereo not drawn) | 10.4
N#Cc1ccc(CN2CCN(CC(=O)Nc3ccccc3C(=O)NC3CC3)CC2)cc1 | -87.4
CSc1ccc(CN2CCC(n3nccc3NC(=O)c3ccccc3C)CC2)cc1 | -83.8
CCN(CC)CCN(Cc1cc2cc(C)ccc2[nH]c1=O)C(=O)Nc1ccccc1OC | -22.2

SMILES | hERG current change (%, negative = inhibition) at 1uM [%]
O=C(Cc1ccccc1)N1CCN(c2ccc([N+](=O)[O-])cc2)CC1 | -36.4
CCOC(=O)C1CCN(CC(O)COc2ccc(C(C)(C)C)cc2)CC1.Cl (stereo not drawn) | -53.2
COc1cccc(CNC(=O)C2CCN(S(=O)(=O)c3ccc4c(c3)CCC(=O)N4)CC2)c1 | 17.5
N#Cc1nc(-c2ccc(Cl)cc2)oc1NCc1ccco1 | 18.1
CCC(=O)Nc1ccc(-c2nnc(SCC(=O)NCC3CCCO3)n2C)cc1 (stereo not drawn) | 14.4
COc1ccc(CNCc2c(F)cccc2F)cc1OC.O=C(O)C(=O)O | 14.6
O=C(c1ccc2c(c1)OCO2)C1CCCN(Cc2cn[nH]c2-c2cccc(F)c2)C1 (stereo not drawn) | -42.7
CCCCON1C(=O)c2cccc3cccc(c23)C1=O | 8.5
CC(C)OCCCn1c(SC(C)C(=O)NCC2CCCO2)nc2cc(Cl)ccc2c1=O (stereo not drawn) | 7.81
O=c1[nH]c(CN2CCN(C/C=C/c3ccccc3)CC2)nc2cc(Cl)ccc12 | -108
CCOC(=O)Cn1c2c(c(=N)c3ccccc31)CCC2.Cl | 12.7
COc1cc2nc(CN3CCOCC3)n(CC(=O)NCC(F)(F)F)c(=O)c2cc1OC | 11.5
Cn1c(N2CCN(S(=O)(=O)c3ccc(Cl)cc3)CC2)nc2ccccc21 | -23.2
COC(=O)c1ccc(CN2CCC(CO)(Cc3cccc(OC)c3)CC2)cc1 | -45.3
O=C(NC(c1ccccc1)c1ccccn1)c1cccc([N+](=O)[O-])c1 (stereo not drawn) | 12.3
Cc1ccc(CCN2CC(C(=O)NCCCN3CCOCC3)CC2=O)cc1 (stereo not drawn) | 16.5
COc1ccc(-c2[nH]ncc2CN2CCN(c3ccc(F)cc3)CC2)cc1 | -4.53
C/C(CC(=O)Nc1ccc(F)cc1)=N\NC(=O)Cc1csc(N)n1 | 16.1
O=C(CN1CCCC1)Nc1ccccc1C(=O)c1ccccc1 | 10.5
O=C(Nc1c(C(=O)N2CCN(c3ccccn3)CC2)oc2ccccc12)c1cccc([N+](=O)[O-])c1 | 7.86
Cn1nc(C(F)(F)F)c2cc(C(=O)N3CCOCC3)sc21 | 5.87
CCCCOC(=O)c1ccc(NC(=O)/C=C/c2cccs2)cc1 | 1.76

SMILES | hERG current change (%, negative = inhibition) at 1uM [%]
Cc1ccc(NC(=O)/C(=C\c2cccs2)NC(=O)c2ccccc2)cc1 | -1.02
CC1CCCCC1NC(=O)CN1C(=O)CSc2cc(S(=O)(=O)N3CCCCCC3)ccc21 (stereo not drawn) | 7.3
O=C(COc1ccc(Cl)cc1)N1CCN(Cc2ccc3c(c2)OCO3)CC1 | -6.58
CCOC(=O)C1(CCOc2ccccc2)CCN(Cc2cccc(OCCO)c2)CC1 | -84.4
Cc1ccc(Cl)cc1N1CCN(C(=O)c2cc3c(=O)[nH]c4ccccc4c3n2C)CC1 | 10.4
O=C(O)c1ccccc1NS(=O)(=O)c1ccccc1C(F)(F)F | 5.14
CC(C(O)c1ccc(O)cc1)N1CCC(Cc2ccccc2)CC1.O.O=C(O)C(O)C(O)C(=O)O (stereo not drawn) | -37.8
COc1ccc(CCNC(=O)c2cc3c(=O)n4ccccc4nc3n(CCCN3CCOCC3)c2=N)cc1OC | -39.4
Br.COc1ccc(C(=O)Cn2c(=N)n(C)c3ccccc32)cc1 | -9.98
CN1CCN(c2ccc([N+](=O)[O-])cc2C(=O)c2ccccc2)CC1 | -17.5
CCOC(=O)C1CCN(Cc2ccc(-c3ccccc3)cc2)CC1 | 8.54
CC(=O)OC1C(N2CCCCC2)c2c(ccc(/C=C/C(=O)N3CCCCC3)c2O)OC1(C)C (stereo not drawn) | 8.42
CCCC(O)(CCN1CCOCC1)c1ccc(Br)cc1.Cl (stereo not drawn) | 7.3
Br.CC1CC(C)CN(CC(=O)c2ccc(OC(F)F)cc2)C1 (stereo not drawn) | -96.1
CCOC(=O)N1CCN(Cc2nc(N)nc(Nc3ccc(OCC)cc3)n2)CC1 | -56
COc1ccc([C@@H]2Sc3cc(OC)ccc3N(CCN(C(C)C)C(C)C)C(=O)[C@H]2OC(C)=O)cc1.Cl | -70
c1ccc(N2CCN(c3nc(-c4cccs4)nc4ccccc34)CC2)cc1 | 4.12
Cc1cc(OCCCN2CCN(Cc3ccccc3)CC2)ccc1[N+](=O)[O-].O=C(O)C(=O)O | -52.5
CCOc1ccc(C(=O)c2cnc3ccccc3c2N2CCN(CC)CC2)cc1 | -43.9
N#CCCn1cc(C(=O)Nc2ccc(C(=O)O)cc2)c(-c2ccc([N+](=O)[O-])cc2)n1 | 16
C/C(Cl)=C/Cn1c(SCC(C)C)nc2c1c(=O)[nH]c(=O)n2C | 10
